From the supplement of paper PMC11732987, “Enantioselective OTUD7B fragment discovery through chemoproteomics screening and high-throughput optimisation” (Communications Chemistry, 2025)

Legend:
Test in all cases: log2 ratio of Biotin-Ahx-Ub-VS probe labelling (fragment/DMSO); higher = less target engagement (more negative = stronger competition), active = hit call of the paper (q ≤ 0.05, log2 ratio ≤ -1)
Conditions in all cases: compound concentration: 200 uM; treatment time: 3 h
USP34 = USP34 (UniProt Q70CQ2)
Chain of USP34 (Q70CQ2 whole entry, the tested form may be a part): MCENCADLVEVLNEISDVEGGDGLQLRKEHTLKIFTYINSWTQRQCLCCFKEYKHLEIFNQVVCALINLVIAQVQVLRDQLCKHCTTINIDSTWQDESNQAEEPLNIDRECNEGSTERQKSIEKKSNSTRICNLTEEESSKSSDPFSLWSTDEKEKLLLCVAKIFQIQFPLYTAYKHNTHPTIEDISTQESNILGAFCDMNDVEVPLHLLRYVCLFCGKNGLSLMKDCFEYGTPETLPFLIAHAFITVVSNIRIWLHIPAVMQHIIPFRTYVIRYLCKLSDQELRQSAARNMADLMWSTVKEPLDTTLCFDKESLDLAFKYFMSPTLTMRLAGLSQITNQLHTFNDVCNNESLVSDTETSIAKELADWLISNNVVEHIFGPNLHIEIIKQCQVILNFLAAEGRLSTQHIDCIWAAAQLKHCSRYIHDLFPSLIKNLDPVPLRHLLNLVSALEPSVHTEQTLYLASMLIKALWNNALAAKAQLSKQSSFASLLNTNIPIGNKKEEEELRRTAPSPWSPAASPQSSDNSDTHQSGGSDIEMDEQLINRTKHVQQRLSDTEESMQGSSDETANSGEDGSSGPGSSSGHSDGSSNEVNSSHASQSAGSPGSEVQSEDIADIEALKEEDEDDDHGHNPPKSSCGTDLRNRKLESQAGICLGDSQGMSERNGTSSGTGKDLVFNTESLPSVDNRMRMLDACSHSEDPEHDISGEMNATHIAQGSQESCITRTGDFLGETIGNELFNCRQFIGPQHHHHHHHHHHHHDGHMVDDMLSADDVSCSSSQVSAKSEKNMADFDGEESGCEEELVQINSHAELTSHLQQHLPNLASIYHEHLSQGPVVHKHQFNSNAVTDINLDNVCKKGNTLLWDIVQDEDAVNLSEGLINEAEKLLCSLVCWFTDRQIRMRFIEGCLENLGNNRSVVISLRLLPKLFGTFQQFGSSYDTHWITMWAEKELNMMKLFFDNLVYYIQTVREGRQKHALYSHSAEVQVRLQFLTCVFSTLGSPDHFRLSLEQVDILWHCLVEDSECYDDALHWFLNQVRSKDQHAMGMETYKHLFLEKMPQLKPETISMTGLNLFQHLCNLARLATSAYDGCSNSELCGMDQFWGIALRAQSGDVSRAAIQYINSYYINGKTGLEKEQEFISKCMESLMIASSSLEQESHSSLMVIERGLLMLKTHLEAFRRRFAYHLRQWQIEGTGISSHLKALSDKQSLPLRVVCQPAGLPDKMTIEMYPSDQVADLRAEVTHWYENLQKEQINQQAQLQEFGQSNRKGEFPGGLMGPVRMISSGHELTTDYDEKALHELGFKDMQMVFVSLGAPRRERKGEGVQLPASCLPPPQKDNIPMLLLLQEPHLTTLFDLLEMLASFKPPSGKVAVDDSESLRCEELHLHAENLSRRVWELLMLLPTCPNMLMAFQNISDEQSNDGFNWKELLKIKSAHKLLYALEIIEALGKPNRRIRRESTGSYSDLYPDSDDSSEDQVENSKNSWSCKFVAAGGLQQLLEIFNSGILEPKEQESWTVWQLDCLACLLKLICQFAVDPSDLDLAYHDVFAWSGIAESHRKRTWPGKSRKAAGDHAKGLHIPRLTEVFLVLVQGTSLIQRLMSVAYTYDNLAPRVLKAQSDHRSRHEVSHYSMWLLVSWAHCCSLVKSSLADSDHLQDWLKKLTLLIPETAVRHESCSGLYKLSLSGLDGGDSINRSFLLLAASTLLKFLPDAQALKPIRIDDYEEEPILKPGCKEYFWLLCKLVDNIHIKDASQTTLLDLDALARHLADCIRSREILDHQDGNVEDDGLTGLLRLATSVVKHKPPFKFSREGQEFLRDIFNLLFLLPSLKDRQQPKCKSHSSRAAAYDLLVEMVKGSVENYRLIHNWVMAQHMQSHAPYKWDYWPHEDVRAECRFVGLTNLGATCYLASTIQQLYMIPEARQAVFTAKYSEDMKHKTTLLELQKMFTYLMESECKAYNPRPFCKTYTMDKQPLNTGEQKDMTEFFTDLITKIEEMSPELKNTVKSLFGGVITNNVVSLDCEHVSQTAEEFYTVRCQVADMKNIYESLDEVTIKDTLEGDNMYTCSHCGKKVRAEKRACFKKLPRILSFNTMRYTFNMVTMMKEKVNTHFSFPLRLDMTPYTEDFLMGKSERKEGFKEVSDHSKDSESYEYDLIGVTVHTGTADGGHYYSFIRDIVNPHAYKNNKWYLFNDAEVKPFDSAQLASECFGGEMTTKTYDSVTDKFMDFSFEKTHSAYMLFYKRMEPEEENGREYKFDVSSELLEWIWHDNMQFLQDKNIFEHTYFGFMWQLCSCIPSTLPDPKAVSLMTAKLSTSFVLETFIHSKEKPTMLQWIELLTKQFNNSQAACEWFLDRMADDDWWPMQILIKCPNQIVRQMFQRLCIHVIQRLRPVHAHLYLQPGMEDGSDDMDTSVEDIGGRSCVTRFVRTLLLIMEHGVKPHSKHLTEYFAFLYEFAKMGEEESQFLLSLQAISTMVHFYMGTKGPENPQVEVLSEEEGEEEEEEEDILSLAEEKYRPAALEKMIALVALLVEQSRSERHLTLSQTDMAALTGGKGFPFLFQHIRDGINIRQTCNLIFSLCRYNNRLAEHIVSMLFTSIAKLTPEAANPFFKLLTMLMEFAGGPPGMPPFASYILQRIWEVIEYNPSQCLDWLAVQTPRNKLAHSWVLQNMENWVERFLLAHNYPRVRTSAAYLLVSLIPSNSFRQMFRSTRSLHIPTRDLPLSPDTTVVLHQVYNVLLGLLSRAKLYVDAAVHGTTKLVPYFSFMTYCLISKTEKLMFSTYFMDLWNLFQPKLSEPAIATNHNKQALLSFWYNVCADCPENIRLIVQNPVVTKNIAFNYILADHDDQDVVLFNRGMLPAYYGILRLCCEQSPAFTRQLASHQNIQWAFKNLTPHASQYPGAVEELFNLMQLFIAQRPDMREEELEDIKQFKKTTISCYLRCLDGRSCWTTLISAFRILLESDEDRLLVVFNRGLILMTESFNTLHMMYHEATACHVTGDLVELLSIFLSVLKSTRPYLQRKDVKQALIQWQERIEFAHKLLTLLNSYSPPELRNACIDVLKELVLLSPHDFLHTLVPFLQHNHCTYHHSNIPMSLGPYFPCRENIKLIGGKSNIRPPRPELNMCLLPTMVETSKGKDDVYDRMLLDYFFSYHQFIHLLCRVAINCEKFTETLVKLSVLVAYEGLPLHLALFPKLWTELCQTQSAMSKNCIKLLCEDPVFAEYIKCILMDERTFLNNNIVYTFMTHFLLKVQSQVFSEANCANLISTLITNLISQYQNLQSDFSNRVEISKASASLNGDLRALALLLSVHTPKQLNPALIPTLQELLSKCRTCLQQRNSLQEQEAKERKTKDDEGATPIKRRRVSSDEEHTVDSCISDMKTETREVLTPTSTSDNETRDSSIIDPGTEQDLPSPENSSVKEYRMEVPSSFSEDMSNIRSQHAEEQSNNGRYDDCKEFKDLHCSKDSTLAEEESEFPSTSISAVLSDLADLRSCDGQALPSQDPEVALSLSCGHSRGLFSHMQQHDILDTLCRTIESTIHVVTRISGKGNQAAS
Procedure, shortened: (§1)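 Each value is an average log2 ratio of fragment to vehicle, tested by unpaired t-test. The underlying Spectronaut label-free quantities were global-median-normalised, and only proteins with ≥2 unique peptides were included. Triplicate HEK293T lysate samples (495 µg) were exposed to fragment at 200 µM or vehicle for 3 h, then to Biotin-Ahx-Ub-VS at 0.5 µM final for 1 h, before NeutrAvidin enrichment of labelled DUBs, LysC and trypsin digestion, and diaPASEF LC-MS/MS.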

USP36 = target: T1, USP36 (UniProt Q9P275)
T1 sequence (whole entry): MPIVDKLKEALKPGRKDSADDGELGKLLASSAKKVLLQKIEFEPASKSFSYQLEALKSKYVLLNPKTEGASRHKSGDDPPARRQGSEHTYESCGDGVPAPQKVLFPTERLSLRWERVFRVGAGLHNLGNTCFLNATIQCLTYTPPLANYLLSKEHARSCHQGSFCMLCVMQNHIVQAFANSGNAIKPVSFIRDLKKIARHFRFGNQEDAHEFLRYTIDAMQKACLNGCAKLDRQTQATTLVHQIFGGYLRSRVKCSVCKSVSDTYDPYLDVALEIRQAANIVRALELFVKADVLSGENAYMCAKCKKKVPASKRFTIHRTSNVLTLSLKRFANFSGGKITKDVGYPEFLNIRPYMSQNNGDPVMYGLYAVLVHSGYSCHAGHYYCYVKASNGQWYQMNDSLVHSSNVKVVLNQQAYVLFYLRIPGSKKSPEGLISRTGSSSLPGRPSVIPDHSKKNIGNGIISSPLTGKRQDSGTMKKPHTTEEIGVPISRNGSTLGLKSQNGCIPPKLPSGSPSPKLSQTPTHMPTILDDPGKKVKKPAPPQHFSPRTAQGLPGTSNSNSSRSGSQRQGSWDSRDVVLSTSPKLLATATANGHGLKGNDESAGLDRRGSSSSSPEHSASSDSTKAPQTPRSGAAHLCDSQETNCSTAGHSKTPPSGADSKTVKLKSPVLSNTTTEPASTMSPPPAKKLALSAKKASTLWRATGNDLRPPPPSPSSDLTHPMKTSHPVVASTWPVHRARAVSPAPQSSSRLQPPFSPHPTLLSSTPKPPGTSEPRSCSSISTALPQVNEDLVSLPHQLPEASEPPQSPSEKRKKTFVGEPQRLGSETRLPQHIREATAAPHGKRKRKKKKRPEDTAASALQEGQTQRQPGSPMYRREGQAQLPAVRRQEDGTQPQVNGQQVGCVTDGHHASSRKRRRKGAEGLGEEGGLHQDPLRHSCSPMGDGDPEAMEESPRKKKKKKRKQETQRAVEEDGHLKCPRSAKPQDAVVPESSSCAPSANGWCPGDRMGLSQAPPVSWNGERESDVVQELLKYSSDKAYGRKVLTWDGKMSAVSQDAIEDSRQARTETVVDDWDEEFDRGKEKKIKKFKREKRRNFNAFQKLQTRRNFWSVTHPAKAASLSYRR
Procedure, shortened: as §1

USP38 = target: T2, USP38 (UniProt Q8NB14)
T2 sequence (whole entry): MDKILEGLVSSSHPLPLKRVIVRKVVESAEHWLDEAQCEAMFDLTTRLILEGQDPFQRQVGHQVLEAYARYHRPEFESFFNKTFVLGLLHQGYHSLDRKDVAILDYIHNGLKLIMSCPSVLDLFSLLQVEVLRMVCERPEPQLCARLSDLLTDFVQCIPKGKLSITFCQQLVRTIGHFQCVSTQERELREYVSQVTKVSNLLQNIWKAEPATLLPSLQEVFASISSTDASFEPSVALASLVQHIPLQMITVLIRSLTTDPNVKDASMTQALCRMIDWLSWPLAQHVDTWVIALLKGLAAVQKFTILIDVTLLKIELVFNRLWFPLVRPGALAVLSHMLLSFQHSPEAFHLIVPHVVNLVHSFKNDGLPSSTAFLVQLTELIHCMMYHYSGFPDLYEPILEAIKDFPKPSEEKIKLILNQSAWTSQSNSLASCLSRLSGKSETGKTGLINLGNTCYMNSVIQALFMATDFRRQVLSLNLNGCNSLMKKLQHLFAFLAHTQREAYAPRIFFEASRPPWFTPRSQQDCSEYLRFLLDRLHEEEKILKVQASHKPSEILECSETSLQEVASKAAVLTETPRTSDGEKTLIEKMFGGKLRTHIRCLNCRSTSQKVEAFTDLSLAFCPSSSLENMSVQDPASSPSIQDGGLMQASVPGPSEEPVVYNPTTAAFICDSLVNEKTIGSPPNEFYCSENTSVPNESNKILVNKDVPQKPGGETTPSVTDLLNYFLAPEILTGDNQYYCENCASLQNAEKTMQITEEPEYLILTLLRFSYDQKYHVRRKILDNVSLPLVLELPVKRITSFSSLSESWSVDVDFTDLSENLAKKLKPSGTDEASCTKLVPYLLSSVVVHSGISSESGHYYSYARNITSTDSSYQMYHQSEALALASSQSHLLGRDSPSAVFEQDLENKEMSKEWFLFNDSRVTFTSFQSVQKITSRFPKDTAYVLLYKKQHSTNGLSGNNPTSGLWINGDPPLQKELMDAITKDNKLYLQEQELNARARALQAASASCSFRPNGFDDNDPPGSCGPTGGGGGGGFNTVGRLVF
Procedure, shortened: as §1

USP39 = target: T3, USP39 (UniProt Q53GS9)
T3 sequence (whole entry): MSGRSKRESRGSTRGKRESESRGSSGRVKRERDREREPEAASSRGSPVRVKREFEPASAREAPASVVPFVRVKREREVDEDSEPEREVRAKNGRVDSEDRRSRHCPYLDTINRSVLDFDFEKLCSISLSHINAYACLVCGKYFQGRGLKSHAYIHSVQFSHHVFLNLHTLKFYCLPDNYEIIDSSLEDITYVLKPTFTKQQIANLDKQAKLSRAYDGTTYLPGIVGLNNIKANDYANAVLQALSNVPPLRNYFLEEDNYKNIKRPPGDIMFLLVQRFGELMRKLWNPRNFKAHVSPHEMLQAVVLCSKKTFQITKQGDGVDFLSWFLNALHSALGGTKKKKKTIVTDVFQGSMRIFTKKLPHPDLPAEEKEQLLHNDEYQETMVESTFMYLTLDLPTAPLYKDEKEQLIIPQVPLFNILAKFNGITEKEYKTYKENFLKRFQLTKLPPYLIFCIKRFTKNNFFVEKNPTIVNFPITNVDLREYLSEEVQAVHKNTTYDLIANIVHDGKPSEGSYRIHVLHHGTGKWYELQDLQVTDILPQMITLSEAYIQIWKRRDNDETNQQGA
Procedure, shortened: as §1

USP4 = target: T4, USP4 (UniProt Q13107)
T4 sequence (whole entry): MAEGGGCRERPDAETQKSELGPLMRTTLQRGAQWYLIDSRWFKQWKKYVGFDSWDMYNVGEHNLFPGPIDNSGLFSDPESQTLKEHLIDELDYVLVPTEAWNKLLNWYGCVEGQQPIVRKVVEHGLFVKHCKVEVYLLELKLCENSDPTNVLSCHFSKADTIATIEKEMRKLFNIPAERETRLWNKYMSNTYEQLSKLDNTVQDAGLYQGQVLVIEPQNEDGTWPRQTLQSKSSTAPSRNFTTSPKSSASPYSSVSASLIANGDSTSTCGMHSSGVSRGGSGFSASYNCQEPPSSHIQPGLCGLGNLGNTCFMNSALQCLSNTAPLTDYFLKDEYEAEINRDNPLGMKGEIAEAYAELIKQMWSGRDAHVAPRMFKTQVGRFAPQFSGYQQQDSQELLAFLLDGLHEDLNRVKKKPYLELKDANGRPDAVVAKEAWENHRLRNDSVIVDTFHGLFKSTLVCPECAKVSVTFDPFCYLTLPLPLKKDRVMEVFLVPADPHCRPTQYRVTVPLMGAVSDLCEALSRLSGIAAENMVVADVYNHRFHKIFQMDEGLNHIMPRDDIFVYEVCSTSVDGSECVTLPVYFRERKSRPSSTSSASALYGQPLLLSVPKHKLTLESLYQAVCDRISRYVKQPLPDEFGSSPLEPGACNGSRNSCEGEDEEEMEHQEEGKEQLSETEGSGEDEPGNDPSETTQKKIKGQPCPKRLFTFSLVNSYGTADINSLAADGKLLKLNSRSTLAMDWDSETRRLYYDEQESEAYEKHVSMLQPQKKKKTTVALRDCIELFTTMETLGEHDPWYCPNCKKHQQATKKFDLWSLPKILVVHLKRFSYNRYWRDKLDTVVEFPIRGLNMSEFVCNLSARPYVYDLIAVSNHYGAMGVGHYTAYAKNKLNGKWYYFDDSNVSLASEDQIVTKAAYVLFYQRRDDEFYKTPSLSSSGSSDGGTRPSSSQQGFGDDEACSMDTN
Procedure, shortened: as §1

Measured: log2 ratio of Biotin-Ahx-Ub-VS probe labelling

Cc1nc(CN2CCCN(C(=O)CCl)CC2)no1.Cl
inactive: USP34 0.0178 | USP36 -0.0476 | USP38 0.0657 | USP39 -0.161 | USP4 0.31
